Results as given in the supplement of paper PMC10849652.
Of roughly 8,800 targets only a part is listed; those with a hit were picked by preference. About 0.5% of all pairs of compound and target were hits.

How the values were obtained:
Assay in all cases: log2 fold change, soluble protein after heating vs DMSO (PISA); higher = thermal stabilisation; K562 lysate, 10 uM; active = over 0.2 and 3.5 SD of the protein, either way, in both replicates (recomputed)
[1] = compound: C1=CC=C(C=C1)[C@H](COC2=CC3=C(C=C2)NC(=O)N3)NC(=O)C4=CC=CN(C4=O)CC5=CC(=C(C=C5)F)F
In short: (§1)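 Log-two fold change in thermal stability relative to solvent controls is reported from duplicates. For each sample, crude K562 extract from dounce-homogenised pellets in PBS pH 7.4 with 1 mM MgCl2, at 1 mg/mL protein, was treated with 10 μM compound for 30 min. Aliquots heated for 3 min across 48°C-58°C were pooled, brought to 0.5% NP-40 at 4°C and cleared at 21,000xg for 90 min. The supernatant was quantified by TMTpro 16plex LC-MS/MS with channel sums equalised.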

[2] = compound: CC1=C(SC2=C1C(=N[C@H](C3=NN=C(N32)C)CC(=O)N)C4=CC=C(C=C4)Cl)C
In short: as §1

[3] = compound: CC1=C2C(=CC=C1)N=C(N(C2=O)C3=CC=CC=C3C)CN4C=NC5=C(N=CN=C54)N
In short: as §1

[4] = compound: Cc1sc2c(c1C)C(c1ccc(Cl)cc1)=N[C@@H](CC(=O)OC(C)(C)C)c1nnc(C)n1-2
In short: as §1

[5] = compound: c1ccc([C@@H]2C[C@H]2NC2CCNCC2)cc1
In short: as §1

Measured: log2 fold change

TUBB1 (UniProt Q9H4B7)
inactive: [1] -0.005 | [2] 0.019 | [3] 0.008 | [4] 0.063 | [5] 0.087

TTI2 (UniProt Q6NXR4)
inactive: [1] -0.044 | [2] 0.009 | [3] 0.033 | [4] -0.035 | [5] 0.024

TYW3 (UniProt Q6IPR3)
inactive: [1] 0.082 | [2] 0.006 | [3] 0.065 | [4] -0.029 | [5] -0.067

TMEM97 (UniProt Q5BJF2)
inactive: [1] 0.048 | [2] 0.015 | [3] -0.016 | [4] -0.081 | [5] -0.153

TCF3 (UniProt P15923)
inactive: [1] -0.029 | [2] 0.006 | [3] -0.004 | [4] -0.032 | [5] -0.08

TTC38 (UniProt Q5R3I4)
Sequence of UniProt Q5R3I4 (Q5R3I4 whole entry, looked up): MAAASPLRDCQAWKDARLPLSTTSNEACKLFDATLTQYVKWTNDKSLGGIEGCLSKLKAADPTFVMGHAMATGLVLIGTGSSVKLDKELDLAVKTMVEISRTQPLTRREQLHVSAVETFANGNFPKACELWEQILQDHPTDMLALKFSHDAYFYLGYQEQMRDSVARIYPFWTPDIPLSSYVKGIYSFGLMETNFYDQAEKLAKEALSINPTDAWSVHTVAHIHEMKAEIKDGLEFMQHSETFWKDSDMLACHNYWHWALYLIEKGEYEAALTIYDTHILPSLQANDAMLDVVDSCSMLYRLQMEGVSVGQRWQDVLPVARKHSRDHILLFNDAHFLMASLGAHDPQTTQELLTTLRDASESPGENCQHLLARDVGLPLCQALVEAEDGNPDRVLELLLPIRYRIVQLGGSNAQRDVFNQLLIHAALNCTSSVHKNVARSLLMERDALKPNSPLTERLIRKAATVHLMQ
inactive: [1] -0.001 | [2] 0 | [3] 0.05 | [4] 0.003 | [5] 0.126

UBR1 (UniProt Q8IWV7)
inactive: [1] -0.032 | [2] 0.002 | [3] -0.026 | [4] 0.026 | [5] 0

TPM1 (UniProt H7BYY1)
inactive: [1] -0.028 | [2] 0.017 | [3] 0.059 | [4] 0.031 | [5] 0.023

TUBA3C (UniProt P0DPH7)
inactive: [1] 0.012 | [2] 0.022 | [3] 0.029 | [4] -0.017 | [5] -0.074

TTC27 (UniProt Q6P3X3)
inactive: [1] -0.039 | [2] -0.021 | [3] 0.028 | [4] -0.019 | [5] 0.032

TOE1 (UniProt Q96GM8)
inactive: [1] 0.063 | [2] -0.01 | [3] 0.03 | [4] 0.032 | [5] 0.01

UGDH (UniProt O60701)
inactive: [1] 0.003 | [2] 0.001 | [3] -0.004 | [4] -0.056 | [5] 0.026

TMPO (UniProt P42166)
inactive: [1] -0.013 | [2] 0.015 | [3] 0.015 | [4] 0.011 | [5] 0.059

TBC1D20 isoform 3 (UniProt Q96BZ9)
inactive: [1] -0.08 | [2] -0.07 | [3] 0.005 | [4] -0.007 | [5] 0.015

TBL2 (UniProt Q9Y4P3)
Sequence of UniProt Q9Y4P3 (Q9Y4P3 whole entry, looked up): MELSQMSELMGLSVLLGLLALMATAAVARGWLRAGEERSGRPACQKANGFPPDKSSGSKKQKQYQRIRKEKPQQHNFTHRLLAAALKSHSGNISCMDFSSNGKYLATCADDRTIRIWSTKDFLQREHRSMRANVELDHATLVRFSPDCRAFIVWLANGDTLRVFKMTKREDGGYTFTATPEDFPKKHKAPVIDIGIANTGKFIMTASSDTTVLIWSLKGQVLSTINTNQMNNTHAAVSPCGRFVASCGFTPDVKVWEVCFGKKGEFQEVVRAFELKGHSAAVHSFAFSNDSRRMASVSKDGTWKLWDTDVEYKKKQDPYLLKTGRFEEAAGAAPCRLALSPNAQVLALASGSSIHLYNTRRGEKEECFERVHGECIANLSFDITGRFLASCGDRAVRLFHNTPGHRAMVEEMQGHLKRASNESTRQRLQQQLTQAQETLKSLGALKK
inactive: [1] 0.01 | [2] 0.057 | [3] 0.033 | [4] 0.039 | [5] 0.071

TFAP4 (UniProt Q01664)
inactive: [1] 0.018 | [2] -0.069 | [3] 0.012 | [5] 0.081

TFCP2 (UniProt Q12800)
inactive: [1] 0.044 | [2] -0.013 | [3] 0.004 | [4] -0.013 | [5] -0.103

TBC1D23 (UniProt Q9NUY8)
inactive: [1] 0.007 | [2] 0.01 | [3] -0.017 | [4] 0.016 | [5] -0.024

TBC1D8B (UniProt Q0IIM8)
Sequence of UniProt Q0IIM8 (Q0IIM8 whole entry, looked up): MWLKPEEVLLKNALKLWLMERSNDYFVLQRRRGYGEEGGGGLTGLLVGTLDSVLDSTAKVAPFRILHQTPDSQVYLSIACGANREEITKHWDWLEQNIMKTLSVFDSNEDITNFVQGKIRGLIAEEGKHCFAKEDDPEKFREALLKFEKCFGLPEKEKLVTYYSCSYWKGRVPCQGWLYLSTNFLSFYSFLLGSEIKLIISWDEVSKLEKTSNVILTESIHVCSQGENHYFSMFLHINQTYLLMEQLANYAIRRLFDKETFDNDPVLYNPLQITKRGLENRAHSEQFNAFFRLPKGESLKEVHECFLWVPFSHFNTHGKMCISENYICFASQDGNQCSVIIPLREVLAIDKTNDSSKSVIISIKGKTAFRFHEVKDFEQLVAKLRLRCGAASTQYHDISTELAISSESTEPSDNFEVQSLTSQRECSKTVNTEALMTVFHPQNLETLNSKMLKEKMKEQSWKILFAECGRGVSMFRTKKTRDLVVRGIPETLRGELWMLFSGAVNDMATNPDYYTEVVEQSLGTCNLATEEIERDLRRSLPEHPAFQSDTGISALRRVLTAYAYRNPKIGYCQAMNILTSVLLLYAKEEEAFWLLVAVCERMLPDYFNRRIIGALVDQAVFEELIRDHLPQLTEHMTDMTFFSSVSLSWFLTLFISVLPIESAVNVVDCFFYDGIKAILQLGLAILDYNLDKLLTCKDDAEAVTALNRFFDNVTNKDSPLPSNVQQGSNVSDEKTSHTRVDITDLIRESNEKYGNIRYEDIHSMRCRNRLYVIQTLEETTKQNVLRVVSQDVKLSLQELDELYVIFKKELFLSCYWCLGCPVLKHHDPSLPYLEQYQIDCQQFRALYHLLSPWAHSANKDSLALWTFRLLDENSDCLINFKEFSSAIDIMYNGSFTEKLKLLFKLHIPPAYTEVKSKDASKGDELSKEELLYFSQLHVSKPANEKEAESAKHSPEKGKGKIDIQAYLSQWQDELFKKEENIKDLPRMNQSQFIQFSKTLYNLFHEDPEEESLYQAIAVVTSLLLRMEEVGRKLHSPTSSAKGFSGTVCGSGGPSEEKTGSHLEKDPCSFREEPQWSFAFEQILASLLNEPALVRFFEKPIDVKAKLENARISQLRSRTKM
inactive: [1] -0.086 | [2] -0.078 | [3] -0.038 | [4] -0.013 | [5] -0.101

TMEM177 (UniProt Q53S58)
inactive: [1] 0.002 | [2] -0.009 | [3] 0.015 | [5] 0.068

TOR3A (UniProt Q9H497)
inactive: [1] -0.009 | [2] -0.025 | [3] 0.013 | [4] 0.018 | [5] -0.008

TRNAU1AP (UniProt Q9NX07)
inactive: [1] -0.068 | [2] -0.008 | [3] 0.195 | [4] -0.025 | [5] -0.048

TPM4 (UniProt P67936)
Sequence of UniProt P67936 (P67936 whole entry, looked up): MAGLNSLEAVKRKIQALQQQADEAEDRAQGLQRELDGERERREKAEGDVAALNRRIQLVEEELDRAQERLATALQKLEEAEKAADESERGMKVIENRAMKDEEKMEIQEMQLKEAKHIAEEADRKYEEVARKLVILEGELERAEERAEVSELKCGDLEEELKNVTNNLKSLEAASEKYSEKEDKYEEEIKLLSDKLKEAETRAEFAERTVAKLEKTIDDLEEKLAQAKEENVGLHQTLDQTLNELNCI
inactive: [1] -0.003 | [2] 0.057 | [3] -0.021 | [4] -0.025 | [5] -0.04

TRA2A (UniProt Q13595)
inactive: [1] -0.076 | [2] 0.065 | [3] 0.034 | [4] -0.054 | [5] 0.004

UBAP2 (UniProt Q5T6F2)
inactive: [1] -0.019 | [2] -0.003 | [3] -0.008 | [4] -0.022 | [5] -0.119

TTF2 (UniProt Q9UNY4)
Sequence of UniProt Q9UNY4 (Q9UNY4 whole entry, looked up): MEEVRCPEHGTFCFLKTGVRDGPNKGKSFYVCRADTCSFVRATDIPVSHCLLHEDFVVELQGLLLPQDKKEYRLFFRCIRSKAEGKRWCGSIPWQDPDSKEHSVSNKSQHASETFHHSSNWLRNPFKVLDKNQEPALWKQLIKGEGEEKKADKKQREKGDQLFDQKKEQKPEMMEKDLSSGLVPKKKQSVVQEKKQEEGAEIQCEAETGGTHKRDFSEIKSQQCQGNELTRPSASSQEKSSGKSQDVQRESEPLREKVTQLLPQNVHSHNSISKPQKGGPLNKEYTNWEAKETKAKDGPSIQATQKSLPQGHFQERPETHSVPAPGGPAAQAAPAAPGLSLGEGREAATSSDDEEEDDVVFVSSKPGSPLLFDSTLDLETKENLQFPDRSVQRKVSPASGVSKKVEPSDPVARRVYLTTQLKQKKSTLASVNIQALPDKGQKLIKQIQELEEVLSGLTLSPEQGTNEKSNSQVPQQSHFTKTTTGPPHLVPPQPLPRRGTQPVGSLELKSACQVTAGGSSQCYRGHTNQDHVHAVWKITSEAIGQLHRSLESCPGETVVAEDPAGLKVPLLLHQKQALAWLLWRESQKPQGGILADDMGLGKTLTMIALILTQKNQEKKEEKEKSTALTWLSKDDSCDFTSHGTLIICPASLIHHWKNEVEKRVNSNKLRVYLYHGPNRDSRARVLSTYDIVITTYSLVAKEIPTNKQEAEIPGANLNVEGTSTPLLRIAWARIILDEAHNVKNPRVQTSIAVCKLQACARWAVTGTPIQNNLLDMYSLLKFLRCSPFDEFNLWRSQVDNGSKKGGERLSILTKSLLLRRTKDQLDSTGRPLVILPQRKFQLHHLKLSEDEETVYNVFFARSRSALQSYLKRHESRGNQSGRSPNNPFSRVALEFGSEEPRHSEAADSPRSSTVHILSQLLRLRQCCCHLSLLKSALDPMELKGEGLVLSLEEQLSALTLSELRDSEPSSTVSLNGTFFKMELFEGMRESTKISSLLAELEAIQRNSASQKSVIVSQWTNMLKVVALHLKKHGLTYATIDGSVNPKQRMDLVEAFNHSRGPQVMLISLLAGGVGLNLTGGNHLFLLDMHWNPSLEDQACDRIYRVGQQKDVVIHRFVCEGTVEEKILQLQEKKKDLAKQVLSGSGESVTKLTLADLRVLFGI
inactive: [1] -0.092 | [2] 0.029 | [3] 0.003 | [4] 0.127 | [5] 0.003

TUBB6 (UniProt Q9BUF5)
inactive: [1] -0.005 | [2] 0.033 | [3] 0.02 | [4] 0.017 | [5] 0.027

TELO2 (UniProt Q9Y4R8)
inactive: [1] -0.073 | [2] -0.012 | [3] -0.019 | [4] 0.056 | [5] 0.025

TPP2 (UniProt P29144)
Sequence of UniProt P29144 (P29144 whole entry, looked up): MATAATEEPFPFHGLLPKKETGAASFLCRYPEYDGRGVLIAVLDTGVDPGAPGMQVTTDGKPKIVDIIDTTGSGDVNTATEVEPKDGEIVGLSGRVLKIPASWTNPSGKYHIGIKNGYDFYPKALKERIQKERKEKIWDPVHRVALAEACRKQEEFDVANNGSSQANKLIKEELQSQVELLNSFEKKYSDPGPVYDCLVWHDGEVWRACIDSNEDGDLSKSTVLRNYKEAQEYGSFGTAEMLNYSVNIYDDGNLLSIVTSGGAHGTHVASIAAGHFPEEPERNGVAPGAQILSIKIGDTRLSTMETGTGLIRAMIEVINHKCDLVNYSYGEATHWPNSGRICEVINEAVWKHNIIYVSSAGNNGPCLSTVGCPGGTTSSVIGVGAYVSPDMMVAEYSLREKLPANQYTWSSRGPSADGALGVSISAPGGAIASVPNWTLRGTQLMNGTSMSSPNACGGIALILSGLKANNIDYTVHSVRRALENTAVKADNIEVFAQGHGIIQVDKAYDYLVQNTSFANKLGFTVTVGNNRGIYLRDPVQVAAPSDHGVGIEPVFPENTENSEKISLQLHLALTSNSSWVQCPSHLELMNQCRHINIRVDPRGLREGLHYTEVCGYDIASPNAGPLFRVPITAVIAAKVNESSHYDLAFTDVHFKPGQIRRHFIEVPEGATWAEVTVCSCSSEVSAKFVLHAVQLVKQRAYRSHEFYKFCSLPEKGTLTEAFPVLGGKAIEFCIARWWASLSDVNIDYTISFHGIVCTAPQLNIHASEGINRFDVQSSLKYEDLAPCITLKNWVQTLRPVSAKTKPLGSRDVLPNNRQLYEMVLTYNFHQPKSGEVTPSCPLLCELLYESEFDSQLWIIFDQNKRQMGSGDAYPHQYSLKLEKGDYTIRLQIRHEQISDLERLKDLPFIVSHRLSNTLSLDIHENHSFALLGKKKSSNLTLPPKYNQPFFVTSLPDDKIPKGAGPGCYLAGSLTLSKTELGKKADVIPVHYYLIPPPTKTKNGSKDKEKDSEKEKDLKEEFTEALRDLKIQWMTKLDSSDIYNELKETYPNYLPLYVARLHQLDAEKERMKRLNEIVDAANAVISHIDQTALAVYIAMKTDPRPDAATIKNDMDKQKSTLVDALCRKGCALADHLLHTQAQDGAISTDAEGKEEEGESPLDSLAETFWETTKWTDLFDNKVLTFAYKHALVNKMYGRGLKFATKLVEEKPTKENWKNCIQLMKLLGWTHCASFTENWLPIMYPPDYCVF
inactive: [1] 0.006 | [2] 0.008 | [3] -0.002 | [4] 0.039 | [5] 0.025

UBAP2L isoform 5 (UniProt Q14157)
inactive: [1] -0.047 | [2] 0.049 | [3] -0.022 | [4] 0.029 | [5] -0.004

TRIM33 isoform 2 (UniProt Q9UPN9)
inactive: [1] 0.003 | [2] 0.009 | [3] 0.022 | [4] 0.011 | [5] 0.005

TMEM70 (UniProt Q9BUB7)
Sequence of UniProt Q9BUB7 (Q9BUB7 whole entry, looked up): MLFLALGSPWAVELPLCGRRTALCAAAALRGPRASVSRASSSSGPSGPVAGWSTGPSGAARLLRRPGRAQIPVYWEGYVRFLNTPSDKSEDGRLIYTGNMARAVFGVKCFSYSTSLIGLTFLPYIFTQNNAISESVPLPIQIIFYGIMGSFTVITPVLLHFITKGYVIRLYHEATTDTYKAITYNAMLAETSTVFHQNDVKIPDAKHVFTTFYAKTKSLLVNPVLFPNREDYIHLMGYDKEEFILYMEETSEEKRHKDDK
inactive: [1] -0.029 | [2] 0.045 | [3] 0.021 | [4] 0.013 | [5] -0.083

TPX2 (UniProt Q9ULW0)
inactive: [1] 0.04 | [2] -0.006 | [3] 0.008 | [4] -0.003 | [5] 0

UBR4 (UniProt Q5T4S7)
inactive: [1] -0.012 | [2] -0.008 | [3] 0.012 | [4] 0.012 | [5] -0.003

TUBB4A (UniProt M0QYM7)
inactive: [1] -0.207 | [2] -0.162 | [3] 0.016 | [5] -0.074

THOC5 (UniProt Q13769)
inactive: [1] 0.026 | [2] 0.048 | [3] 0.016 | [4] -0.01 | [5] 0.006

TUBB6 (UniProt K7ES63)
inactive: [1] -0.115 | [2] 0.02 | [3] -0.028 | [5] -0.085

TEDC1 (UniProt Q86SX3)
inactive: [4] 0.058

TUBB4A (UniProt P04350)
inactive: [1] 0.015 | [2] -0.03 | [4] 0.044 | [5] 0.044
